Drawing on PubChem BioAssay AID743427 (Vanderbilt Specialized Chemistry Center, 2014), this text covers fold shift for one molecule.

The target in the test is Metabotropic glutamate receptor 8 (Rattus norvegicus) (UniProt P70579). The test can be described thus: mGlu8 positive allosteric modulation fold shift – cell-based, rat receptor, Ga15, calcium, 10 µM, mechanism study for mGlu8/mGlu7 PAM project, SAR follow-up (AID 743427). Conditions: rat mGlu8/Ga15, Fluo-4 calcium, glutamate CRC; glutamate CRC left shift; at 10 µM; stronger effect = higher value.

With `COC(=O)c1ccc(-n2c(C)cc(C(=O)CSc3ccc(NC(C)=O)cc3)c2C)cc1`, the fold shift turned out to be 4.77.
